PubChem BioAssay (NCI)
About 83,000 compounds went through this panel and 20% of them were active in at least one assay; those are over-represented in the sample as a whole.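 How to read the values: 0–100, growth inhibition (40 = 60% inhibited); 0, no net growth; -100 to 0, cell death (-40 = 40% of starting cells died; -100 = all dead).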 Values without a mark were called inactive. The source made the active and inactive calls. Rule for the calls: active = growth percent below 10; inactive = the rest.

Key:
Test in all cases: NCI-60 one-dose screen, 48 h (100 = growth as untreated, 0 = no growth, -100 = all killed)
HCT-15 colon = conditions: 10 µM unless noted
HT29 colon = conditions: 10 µM unless noted
SNB-75 CNS = conditions: 10 µM unless noted
SNB-19 CNS = conditions: 10 µM unless noted
U251 CNS = conditions: 10 µM unless noted
PC-3 prostate = conditions: 10 µM unless noted
SK-MEL-5 melanoma = conditions: 10 µM unless noted
UACC-62 melanoma = conditions: 10 µM unless noted
LOX IMVI melanoma = conditions: 10 µM
SK-MEL-28 melanoma = conditions: 10 µM unless noted
SK-MEL-2 melanoma = conditions: 10 µM unless noted
EKVX NSCLC = conditions: 10 µM unless noted
SN12C renal = conditions: 10 µM unless noted
UO-31 renal = conditions: 10 µM unless noted
TK-10 renal = conditions: 10 µM unless noted
ACHN renal = conditions: 10 µM unless noted
CAKI-1 renal = conditions: 10 µM unless noted
A498 renal = conditions: 10 µM unless noted
CCRF-CEM leukemia = conditions: 10 µM unless noted
MOLT-4 leukemia = conditions: 10 µM unless noted

Structure (SMILES) | growth (HCT-15 colon) | growth (HT29 colon) | growth (SNB-75 CNS) | growth (SNB-19 CNS) | growth (U251 CNS) | growth (PC-3 prostate) | growth (SK-MEL-5 melanoma) | growth (UACC-62 melanoma) | growth (LOX IMVI melanoma) | growth (SK-MEL-28 melanoma) | growth (SK-MEL-2 melanoma) | growth (EKVX NSCLC) | growth (SN12C renal) | growth (UO-31 renal) | growth (TK-10 renal) [%] | growth (ACHN renal) | growth (CAKI-1 renal) | growth (A498 renal) | growth (CCRF-CEM leukemia) | growth (MOLT-4 leukemia)
C#C[C@]1(O)CC[C@H]2[C@@H]3CC=C4c5sc(-c6ccc([N+](=O)[O-])cc6)nc5CC[C@]4(C)[C@H]3CC[C@@]21C | -41.4% (active) | -80.4% (active) | 93.7% | 34.5% | 0.123% (active) | 1.72% (active) | 23% | 10.6% | -59.9% (active) | -44.8% (active) | -42.8% (active) | -61.6% (active) | 57% | -44.8% (active) | 52 | 3.11% (active) | 23.1% | 6.18% (active) | 9.17% (active) | 10%
CC1(C)CC[C@]2(C(=O)O)CC[C@]3(C)C(=CCC4[C@@]5(C)C[C@@H](O)[C@@H]6OC(c7cccc(Br)c7)OC[C@@]6(C)C5CC[C@]43C)C2C1 (some centres undefined) | 20.7% | 21.5% | 85.1% | 47.1% | 22.9% | 25.3% | 41.3% | 55.5% | 16.5% |  | 65.8% | 27.8% | 46.3% | 30.3% | 35.4 | 19.4% | 39.4% | 69.5% | 27.5% | 13.2%
CCCCNC(=S)Nc1ccc(OCc2nc3ccccc3[nH]2)cc1 | 47.9% | 50.3% | 56% | 70% | 57.4% | 58.2% | 78% | 38.2% |  | 88.2% | 69.1% | 62.3% | 64.5% | 41.1% | 98.8 | 45.5% | 40% | 96.5% | 34.2% | 35.2%
COc1ccc(CCC2c3c(cc4c(c3OC)OCO4)CCN2C)cc1 (centres undefined) | -16.4% (active) | -45.6% (active) | 2.42% (active) | -2.75% (active) | -90.4% (active) | 3.75% (active) | -98.9% (active) | -95.7% (active) | -100% (active) | -98.3% (active) | -62.7% (active) | -17.3% (active) | -18.6% (active) | -21.9% (active) |  | -16.5% (active) | 0.732% (active) | 13.2% | 4.55% (active) | -4.81% (active)
O=C(c1ccccc1)c1ccc2nc(-c3cccc(Cl)c3)[nH]c2c1 | 108% | 110% | 99.2% | 103% | 96.5% | 99.6% | 99.5% | 98% | 95.4% | 104% |  | 105% | 99.5% | 95.4% | 95.9 | 100% | 106% | 114% | 113% | 103%
Cn1cc(-c2cc(N)n3nc(-c4cn(C)c5ccc(Cl)cc45)cc3n2)c2ccccc21 | 100% | 105% | 89% | 108% | 103% | 110% | 98.5% | 98.2% | 110% | 97.4% |  | 104% | 108% | 107% | 79.3 | 100% | 95.4% | 101% | 115% | 104%
O=C(CN1C(=O)/C(=C/c2ccccc2Cl)SC1=S)N1CCOCC1 | 45% | 96.4% | 109% | 92.4% | 93.4% | 102% | 98.9% | 83.2% | 48.2% | 98.8% |  | 99.8% | 78.5% | 66.5% | 112 | 61.2% | 90.9% | 119% | 61.8% | 85.9%
